# Assay results reported in PubChem BioAssay (NCI).
# About 83,000 compounds went through this panel and 20% of them were active in at least one assay; those are over-represented in the sample as a whole.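 Values shown are percent growth following 48 h exposure of cells in 96-well plates to a single concentration of compound; below 10 was considered active.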 Unmarked numbers belong to inactive results. Calls of active or inactive are those of the source.
# Key:
# Assay in all cases: NCI-60 one-dose screen, 48 h (100 = growth as untreated, 0 = no growth, -100 = all killed)
# Conditions in all cases: 10 µM
# SR leukemia = test system: SR leukemia
# RPMI-8226 leukemia = test system: RPMI-8226 leukemia
# OVCAR-8 ovarian = test system: OVCAR-8 ovarian
# OVCAR-5 ovarian = test system: OVCAR-5 ovarian
# OVCAR-4 ovarian = test system: OVCAR-4 ovarian
# SK-OV-3 ovarian = test system: SK-OV-3 ovarian
# IGROV1 ovarian = test system: IGROV1 ovarian
# OVCAR-3 ovarian = test system: OVCAR-3 ovarian
# HS 578T breast = test system: HS 578T breast
# NCI/ADR-RES ovarian = test system: NCI/ADR-RES ovarian
# T-47D breast = test system: T-47D breast
# BT-549 breast = test system: BT-549 breast
# MDA-MB-435 melanoma = test system: MDA-MB-435 melanoma
# SW-620 colon = test system: SW-620 colon
# MCF7 breast = test system: MCF7 breast
# HCT-116 colon = test system: HCT-116 colon
# HCC-2998 colon = test system: HCC-2998 colon
# KM12 colon = test system: KM12 colon
SMILES,growth (SR leukemia),growth (RPMI-8226 leukemia),growth (OVCAR-8 ovarian),growth (OVCAR-5 ovarian),growth (OVCAR-4 ovarian),growth (SK-OV-3 ovarian),growth (IGROV1 ovarian),growth (OVCAR-3 ovarian),growth (HS 578T breast),growth (NCI/ADR-RES ovarian),growth (T-47D breast) [%],growth (BT-549 breast),growth (MDA-MB-435 melanoma),growth (SW-620 colon),growth (MCF7 breast),growth (HCT-116 colon),growth (HCC-2998 colon),growth (KM12 colon)
COc1cccc2c1O/C(=C\c1ncc([N+](=O)[O-])n1C)C2=O,6.35% (active),-8.69% (active),-23.3% (active),-9.04% (active),7.16% (active),-16.6% (active),-17.7% (active),-3.72% (active),-24.3% (active),-3.54% (active),97.5,-63.6% (active),-62.5% (active),-20% (active),3.84% (active),-53.2% (active),-54.9% (active),-50.6% (active)
CNC(=S)Sc1ccc([N+](=O)[O-])cc1[N+](=O)[O-],17.3%,13.7%,81.3%,93.7%,77.1%,80.2%,104%,36.3%,88.2%,92.5%,32.2,20.5%,29.5%,36.8%,31.5%,27.7%,75.1%,13.4%
CCCN(CCC)CCCNC(=O)c1cc2c(-c3ccc(OC)c(OC)c3)nn(C)c2s1,4.41% (active),-10.5% (active),4.29% (active),69.5%,22.1%,24%,35.5%,-10.1% (active),11.5%,-8.48% (active),24.5,13.7%,-24.5% (active),10.8%,11.2%,13.7%,67.2%,6.62% (active)
Nc1c(C(=O)NC2CCCCC2)sc2nc3c(cc12)C(=O)CCC3,78.7%,100%,101%,114%,105%,120%,116%,112%,102%,102%,94.2,95.4%,54.7%,98.8%,83.2%,102%,121%,91.8%
C=CCN1C(=O)/C(=C\c2ccc3c(c2)CCC3)SC1=S,93.1%,91.9%,104%,99.8%,106%,98.6%,106%,109%,112%,105%,91.5,93.5%,109%,104%,103%,99.8%,106%,104%
CCNC1(NC#N)CCCCC1,103%,101%,84.4%,116%,113%,104%,115%,109%,103%,101%,104,110%,97.7%,104%,104%,103%,96.2%,105%
CC(C)/C(=N/O)c1ccccc1,107%,111%,110%,103%,111%,122%,118%,130%,118%,107%,114,111%,107%,114%,107%,109%,106%,117%
C[N+]1=C(/C=C/c2ccc(I)cc2)C(C)(C)c2ccccc21,-8.97% (active),71.8%,67.5%,90.1%,109%,107%,92.3%,34.4%,101%,101%,89.3,93%,75.7%,51.5%,87.7%,87.2%,103%,88.9%
O=C(Nc1cccc([N+](=O)[O-])c1)NN1CCCCCC1,108%,60.5%,99.2%,105%,98.1%,114%,109%,87.4%,97.2%,91.4%,81.7,107%,102%,95.9%,100%,94.3%,94.8%,98.7%
COc1cccc(C(=O)NNc2nc(N3CCOCC3)nc(N3CCN(C(c4ccccc4)c4ccccc4)CC3)n2)c1,65.6%,71.2%,82.5%,94.1%,73.4%,73.7%,67.4%,74.6%,80.1%,84.3%,59.2,87.9%,96.8%,96.5%,79.8%,85.4%,100%,77.7%
O=C1/C(=C/c2ccc(O)cc2)CSc2ccc(Cl)cc21,62.7%,98.2%,89.8%,95.2%,94.9%,105%,16.7%,90.4%,71.1%,82.2%,64.8,81.9%,71.1%,27.9%,20.5%,31.2%,94.4%,35.1%
COc1ccc(C2=Cc3ccc(OC(C)=O)cc3OC2)cc1,64.5%,83.4%,95.8%,101%,88.1%,119%,102%,93.1%,103%,85.2%,87.3,97.5%,91.9%,101%,101%,104%,95%,88.9%
COc1ccc(-c2cn[nH]c2-c2cc(OC)c(OC)c(OC)c2)cc1,3.17% (active),6.58% (active),22.5%,31.1%,45%,10.2%,29.4%,-8.09% (active),23%,27.1%,45.6,-13.8% (active),-19% (active),20.5%,5.37% (active),0.33% (active),6.62% (active),4.39% (active)
CCCCCCCCCCCCc1ccc(C(=O)/C=C/C(=O)O)cc1,-28.1% (active),6.04% (active),67.1%,94.1%,70.9%,98.6%,72.7%,47%,93.7%,100%,11.6,45%,109%,-23.1% (active),-5.2% (active),-61.3% (active),76.2%,97.7%
CCNC(=S)NN,61.6%,75.9%,71.1%,69.3%,82.2%,104%,12.8%,106%,100%,83.8%,47.2,117%,93.7%,83.2%,5.44% (active),10.4%,94.7%,109%
Clc1cc(Cl)c(OCCCCCCN2CCNCC2)c(Cl)c1,-13.9% (active),-24.9% (active),76%,71%,86.9%,98%,46.6%,45.7%,55.3%,75.8%,39.8,70.4%,10.5%,-44% (active),-24.5% (active),12%,-34% (active),21.3%
Cc1cc(C)c(C(=O)OC(C)CNC2CCCCC2)c(C)c1 (stereo unspecified),81.6%,92.9%,101%,59.2%,101%,96.7%,101%,98.5%,100%,92.3%,100,92.4%,90.8%,100%,97.8%,86.3%,103%,98.2%
